Structures are written as SMILES.

Test [1] addresses T1, Serine/threonine-protein kinase D2 (Homo sapiens) (UniProt Q9BZL6).
T1 sequence (whole entry): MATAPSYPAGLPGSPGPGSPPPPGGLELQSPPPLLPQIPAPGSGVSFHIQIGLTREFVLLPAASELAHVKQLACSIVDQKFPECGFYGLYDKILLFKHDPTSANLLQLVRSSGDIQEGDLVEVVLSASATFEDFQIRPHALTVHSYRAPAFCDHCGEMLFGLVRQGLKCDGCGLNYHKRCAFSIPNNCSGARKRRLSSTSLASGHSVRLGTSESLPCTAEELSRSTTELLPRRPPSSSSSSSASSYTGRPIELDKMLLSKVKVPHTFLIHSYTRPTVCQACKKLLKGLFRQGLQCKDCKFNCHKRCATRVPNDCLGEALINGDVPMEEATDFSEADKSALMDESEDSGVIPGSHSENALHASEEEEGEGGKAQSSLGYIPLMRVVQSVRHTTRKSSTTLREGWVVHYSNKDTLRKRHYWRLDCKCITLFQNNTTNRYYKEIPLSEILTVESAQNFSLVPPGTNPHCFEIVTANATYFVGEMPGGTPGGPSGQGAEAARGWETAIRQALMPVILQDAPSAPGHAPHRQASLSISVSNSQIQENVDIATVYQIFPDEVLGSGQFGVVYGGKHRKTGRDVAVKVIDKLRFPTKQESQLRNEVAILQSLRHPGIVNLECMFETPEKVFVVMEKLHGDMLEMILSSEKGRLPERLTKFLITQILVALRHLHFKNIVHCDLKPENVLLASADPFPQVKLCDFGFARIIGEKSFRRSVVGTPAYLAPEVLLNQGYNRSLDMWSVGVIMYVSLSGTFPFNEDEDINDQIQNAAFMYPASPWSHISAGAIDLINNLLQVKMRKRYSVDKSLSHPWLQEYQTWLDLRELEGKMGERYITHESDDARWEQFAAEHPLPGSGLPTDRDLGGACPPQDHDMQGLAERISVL
As to conditions: at 1 µM.

In test [2] the target is T2, Serine/threonine-protein kinase D3 (Homo sapiens) (UniProt O94806).
T2 sequence (whole entry): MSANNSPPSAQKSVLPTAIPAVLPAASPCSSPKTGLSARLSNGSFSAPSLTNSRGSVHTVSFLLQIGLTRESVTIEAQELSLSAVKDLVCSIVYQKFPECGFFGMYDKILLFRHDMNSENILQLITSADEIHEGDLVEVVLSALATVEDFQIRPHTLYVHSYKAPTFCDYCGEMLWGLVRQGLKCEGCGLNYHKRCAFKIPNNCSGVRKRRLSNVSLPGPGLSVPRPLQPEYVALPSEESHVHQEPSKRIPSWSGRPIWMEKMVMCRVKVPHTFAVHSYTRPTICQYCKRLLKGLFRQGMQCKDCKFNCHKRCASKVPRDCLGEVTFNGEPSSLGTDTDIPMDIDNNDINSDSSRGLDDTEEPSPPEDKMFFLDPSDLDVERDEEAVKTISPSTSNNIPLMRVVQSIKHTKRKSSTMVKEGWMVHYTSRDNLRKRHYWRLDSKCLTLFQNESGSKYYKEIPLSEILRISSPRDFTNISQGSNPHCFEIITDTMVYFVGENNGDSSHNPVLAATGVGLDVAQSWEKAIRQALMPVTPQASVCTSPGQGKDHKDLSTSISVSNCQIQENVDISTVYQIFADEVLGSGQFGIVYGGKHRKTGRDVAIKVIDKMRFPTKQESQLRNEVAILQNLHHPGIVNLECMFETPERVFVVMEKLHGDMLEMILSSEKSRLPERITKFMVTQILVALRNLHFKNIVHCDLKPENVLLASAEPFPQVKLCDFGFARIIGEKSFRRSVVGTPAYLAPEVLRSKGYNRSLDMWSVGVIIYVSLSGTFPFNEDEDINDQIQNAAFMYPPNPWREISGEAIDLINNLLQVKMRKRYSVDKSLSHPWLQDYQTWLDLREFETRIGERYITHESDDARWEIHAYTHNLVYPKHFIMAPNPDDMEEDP
Conditions: at 0.1 µM.

Test [3] deals with T2, Serine/threonine-protein kinase D3 (Homo sapiens). As to conditions: at 1 µM.
Test [4] deals with T3, cGMP-dependent protein kinase 1 (Homo sapiens) (UniProt Q13976).
T3 sequence (whole entry): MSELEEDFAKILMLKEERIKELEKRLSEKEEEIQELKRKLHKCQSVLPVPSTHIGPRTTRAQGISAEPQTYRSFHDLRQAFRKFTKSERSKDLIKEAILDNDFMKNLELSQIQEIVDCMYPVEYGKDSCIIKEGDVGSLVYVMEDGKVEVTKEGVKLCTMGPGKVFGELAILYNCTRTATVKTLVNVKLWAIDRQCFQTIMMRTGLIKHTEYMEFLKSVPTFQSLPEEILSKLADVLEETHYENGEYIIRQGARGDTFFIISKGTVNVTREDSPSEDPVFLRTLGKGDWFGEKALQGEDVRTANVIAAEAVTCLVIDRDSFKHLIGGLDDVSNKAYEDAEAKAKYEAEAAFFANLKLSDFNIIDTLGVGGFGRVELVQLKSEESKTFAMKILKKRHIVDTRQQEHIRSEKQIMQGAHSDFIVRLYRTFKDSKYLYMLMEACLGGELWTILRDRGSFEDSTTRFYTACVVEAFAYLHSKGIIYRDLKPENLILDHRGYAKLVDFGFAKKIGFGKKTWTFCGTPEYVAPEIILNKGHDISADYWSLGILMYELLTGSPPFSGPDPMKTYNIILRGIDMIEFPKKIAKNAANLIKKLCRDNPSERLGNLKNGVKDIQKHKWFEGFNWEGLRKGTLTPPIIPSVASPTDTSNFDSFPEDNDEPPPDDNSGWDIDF
As to conditions: at 0.1 µM.

Test [5] addresses T3, cGMP-dependent protein kinase 1 (Homo sapiens). As to conditions: at 1 µM.
The target of test [6] is T4, cGMP-dependent protein kinase 2 (Homo sapiens) (UniProt Q13237).
T4 sequence (whole entry): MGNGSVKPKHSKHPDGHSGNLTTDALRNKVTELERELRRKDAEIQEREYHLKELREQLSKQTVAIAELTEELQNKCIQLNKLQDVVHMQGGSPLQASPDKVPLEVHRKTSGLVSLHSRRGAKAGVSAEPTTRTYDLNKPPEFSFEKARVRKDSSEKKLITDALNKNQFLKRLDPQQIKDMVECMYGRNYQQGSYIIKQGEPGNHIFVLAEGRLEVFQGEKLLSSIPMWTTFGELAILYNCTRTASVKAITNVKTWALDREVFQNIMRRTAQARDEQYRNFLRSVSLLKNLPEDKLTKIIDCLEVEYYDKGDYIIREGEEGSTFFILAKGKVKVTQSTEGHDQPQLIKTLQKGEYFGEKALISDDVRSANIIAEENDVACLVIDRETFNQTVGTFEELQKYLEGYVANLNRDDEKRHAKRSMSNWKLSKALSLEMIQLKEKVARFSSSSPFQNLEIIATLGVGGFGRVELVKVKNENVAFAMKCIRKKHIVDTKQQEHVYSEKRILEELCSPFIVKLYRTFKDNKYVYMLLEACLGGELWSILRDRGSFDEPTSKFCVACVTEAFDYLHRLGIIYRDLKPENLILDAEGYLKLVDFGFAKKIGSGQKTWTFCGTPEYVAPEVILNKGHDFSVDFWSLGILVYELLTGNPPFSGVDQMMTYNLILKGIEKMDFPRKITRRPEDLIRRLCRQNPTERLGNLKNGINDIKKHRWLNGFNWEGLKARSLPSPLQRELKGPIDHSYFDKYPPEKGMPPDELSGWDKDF
Conditions: at 0.1 µM.

The target of test [7] is T4, cGMP-dependent protein kinase 2 (Homo sapiens). Conditions: at 1 µM.
Test [8] has as its target T5, cAMP-dependent protein kinase catalytic subunit PRKX (Homo sapiens) (UniProt P51817).
T5 sequence (whole entry): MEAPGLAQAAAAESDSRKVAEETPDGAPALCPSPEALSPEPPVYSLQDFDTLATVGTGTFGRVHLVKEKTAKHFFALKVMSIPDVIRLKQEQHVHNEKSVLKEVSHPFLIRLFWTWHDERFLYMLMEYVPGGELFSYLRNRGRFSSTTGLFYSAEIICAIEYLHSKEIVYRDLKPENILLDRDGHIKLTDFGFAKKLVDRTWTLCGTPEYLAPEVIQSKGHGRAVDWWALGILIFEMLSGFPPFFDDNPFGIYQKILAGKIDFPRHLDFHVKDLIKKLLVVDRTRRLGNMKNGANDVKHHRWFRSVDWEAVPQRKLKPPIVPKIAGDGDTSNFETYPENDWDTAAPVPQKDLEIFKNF
As to conditions: at 0.1 µM.

Test [9] concerns the target T5, cAMP-dependent protein kinase catalytic subunit PRKX (Homo sapiens). Conditions: at 1 µM.
Test [10] has as its target Rho-associated protein kinase 1 (Homo sapiens) (UniProt Q13464). Conditions: at 0.1 µM.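 Also: values are mean percent inhibition of ROCK1.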

Sequence of Rho-associated protein kinase 1 (Homo sapiens) (Q13464 2-1354 limits assumed): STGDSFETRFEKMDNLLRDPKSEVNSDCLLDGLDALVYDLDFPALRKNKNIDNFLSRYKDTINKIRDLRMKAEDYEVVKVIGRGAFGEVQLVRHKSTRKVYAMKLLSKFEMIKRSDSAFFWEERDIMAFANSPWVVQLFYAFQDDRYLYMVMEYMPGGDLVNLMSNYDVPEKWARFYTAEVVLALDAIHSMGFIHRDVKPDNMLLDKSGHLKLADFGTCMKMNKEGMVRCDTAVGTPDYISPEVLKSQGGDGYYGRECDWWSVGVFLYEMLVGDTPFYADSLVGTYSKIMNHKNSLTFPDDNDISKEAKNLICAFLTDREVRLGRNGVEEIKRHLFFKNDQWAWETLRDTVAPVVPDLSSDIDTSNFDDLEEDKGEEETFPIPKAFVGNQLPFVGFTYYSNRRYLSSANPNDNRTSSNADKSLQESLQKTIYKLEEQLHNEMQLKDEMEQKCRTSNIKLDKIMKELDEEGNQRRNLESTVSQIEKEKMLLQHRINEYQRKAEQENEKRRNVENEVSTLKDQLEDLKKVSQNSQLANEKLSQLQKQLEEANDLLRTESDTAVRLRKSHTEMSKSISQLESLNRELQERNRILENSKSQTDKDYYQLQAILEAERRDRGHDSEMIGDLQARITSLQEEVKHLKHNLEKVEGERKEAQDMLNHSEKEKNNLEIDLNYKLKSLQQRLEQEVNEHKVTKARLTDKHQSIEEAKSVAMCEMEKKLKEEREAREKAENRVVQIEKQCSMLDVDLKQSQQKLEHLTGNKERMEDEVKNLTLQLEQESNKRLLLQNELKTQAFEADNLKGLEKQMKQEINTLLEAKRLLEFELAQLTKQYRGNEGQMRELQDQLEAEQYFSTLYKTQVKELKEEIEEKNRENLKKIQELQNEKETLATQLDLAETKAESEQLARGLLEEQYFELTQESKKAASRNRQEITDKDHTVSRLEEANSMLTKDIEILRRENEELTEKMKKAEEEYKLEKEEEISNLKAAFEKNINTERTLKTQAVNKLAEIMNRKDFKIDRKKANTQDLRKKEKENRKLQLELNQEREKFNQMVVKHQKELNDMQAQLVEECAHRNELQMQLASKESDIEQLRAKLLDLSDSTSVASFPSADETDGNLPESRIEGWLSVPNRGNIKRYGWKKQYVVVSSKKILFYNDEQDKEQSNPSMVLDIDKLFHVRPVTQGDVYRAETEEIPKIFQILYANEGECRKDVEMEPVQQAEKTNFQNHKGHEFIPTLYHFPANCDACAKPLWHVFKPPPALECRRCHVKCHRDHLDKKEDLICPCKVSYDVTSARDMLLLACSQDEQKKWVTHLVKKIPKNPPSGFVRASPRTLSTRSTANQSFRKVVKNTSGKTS

For `COc1cc2c(cc1Nc1nc(Nc3ccsc3C(N)=O)c3cc[nH]c3n1)N(C(=O)CN(C)C)CCC2(C)C`, the inhibition – broadly, the relative decrease from the control value, in per cent – in test [1] was 75.7%; in test [2], 19.8%; in test [3], 75.7%; in test [4], 3.61%; in test [5] it was 8.75%; in [6], 4.41%. Further, the inhibition turned out to be 9.54% in test [7], 2.19% in [8], 6.05% in test [9] and 25% in test [10].
In the case of `CCn1cc(-c2ccnc3[nH]ccc23)c(-c2cccc(NC(=O)Nc3ccc(OCc4ccccc4)cc3)c2)n1`, the inhibition in test [1] was found to be 2.85%; in test [2], 1.53%; in test [3], 4.36%; in test [4], 2.12%; in test [5] it was 1.15%; in [6], 2.48%. Besides, the inhibition is 1.43% in test [7], 4.18% in test [8], 4.31% in [9] and -1.8% in [10].
Turning to `CCNC(=O)O[C@H]1CN[C@H](C#Cc2cc3ncnc(Nc4ccc(OCc5cccc(F)c5)c(Cl)c4)c3s2)C1`, the inhibition in test [1] was 3.71%; in [2], 2.4%; in test [3] it was 3.78%; in test [4], 2.33%; in [5] it was 3.36%; in [6] it was -0.03%. Moreover, the inhibition was 2.81% in [7], -0.14% in test [8], -0.33% in test [9] and 0.96% in test [10].
As for `COc1cccc(-c2c[nH]c3c(N/N=C/c4ccncc4)ncnc23)c1`, the inhibition came out at 5.96% in [1]; 1.85% in [2]; 5.38% in test [3]; 2.91% in [4]; 4.69% in test [5]; 1.71% in test [6]. Besides, the inhibition in [7] was 8.58%; in test [8], 1.13%; in test [9], -0.16%; in test [10], 1.94%.
Take `COc1ccc(-c2cc(-c3c[nH]nc3-c3ccccn3)ccn2)cc1`: the inhibition was 44.8% in test [1]; 7.96% in test [2]; 27.2% in [3]; 1.9% in test [4]; 5.45% in test [5]; 3.27% in test [6]. In addition, the inhibition in test [7] turned out to be 4.61%; in [8], 2.8%; in test [9], 6.17%; in test [10] it was 1.04%.
On to `COc1cc(Nc2nccc(Nc3ccc4c(C)n[nH]c4c3)n2)cc(OC)c1OC`, for which the inhibition came to 2.94% in test [1]; 1.3% in test [2]; 2.54% in test [3]; 3.29% in test [4]; 3.61% in test [5]; 2.12% in test [6]. Also, the inhibition in [7] is 2.71%; in [8], 0.71%; in [9], -0.26%; in test [10] it was 2.06%.
Regarding `Fc1ccc(-c2nn3ncccc3c2-c2ccnc(Nc3ccc4c(c3)OCCO4)n2)cc1`, the inhibition came to 52.1% in [1]; 8% in [2]; 48.4% in [3]; 2.53% in test [4]; 4.25% in [5]; 2.03% in test [6]. Moreover, the inhibition in [7] is 3.43%; in [8], 0.43%; in test [9], 0.09%; in test [10], -0.74%.
As for `CCn1c(-c2nonc2N)nc2c(C#CC(C)(C)O)ncc(OC3CCNCC3)c21`, the inhibition in test [1] is 11.1%; in [2], 3.96%; in test [3], 14.2%; in test [4] it was 31.1%; in [5], 77.4%; in test [6] it was 60.5%. Further, the inhibition was 83.2% in test [7], 74.4% in test [8], 89% in test [9] and 3.14% in test [10].

These data come from ChEMBL document CHEMBL1961873, “Compounds: GSK PKIS; Assays: Nanosyn kinase panel” (2012).
